Structures are written as SMILES. The source made the active and inactive calls. Unless noted, no rule for the calls is given here.

The text below walks through data of PubChem BioAssay.

Experiment [1] can be described thus: hESC survival regulators, cell-based (AID 493140).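 Also: cells exposed to compounds for four days before counting.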 Conditions: human embryonic stem cell survival screen; stronger effect = higher value.
Experiment [2] is described as follows: sensitizers of A549 cells to miR-34 induction, primary screen, imaging, A549 dox-inducible miR-34, nuclei and caspase counts (AID 1347080;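 active = compounds whose cell count with miR-34 switched on is under 0.7 times the count with it off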). Conditions: A549 miR-34 inducible, Hoechst nuclei count, 48 h.
Experiment [3] is described as follows: inhibitors of Cryptococcus chitosan production, flow cytometry, Cibacron Brilliant Red staining (AID 1347148).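 Also: compound exposure lasted three days at 37 degrees C.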 Conditions: Cryptococcus neoformans chitosan, stronger effect = lower value; at 10 µM unless noted. For orientation: In flow cytometry, cells or beads pass a laser one at a time.
Experiment [4] is described as follows: survival rescue of mitochondrial mutant cells in low glucose, primary screen, MELAS cybrids, Rieske KO mouse fibroblasts, CellTiter-Glo (AID 1508586;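 active = mean z-score across replicates of 1.96 or higher in either the MELAS or the Rieske mutant cell line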;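 also: z relative to plate mean and SD of compound and empty wells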). (In ATP-based viability assays light output follows the ATP content of the culture.)
For experiment [5], the target named is Mitogen-activated protein kinase 7 (Homo sapiens) (UniProt Q13164). Put plainly: ERK5 transactivation activators in reporter cells, primary screen, cell-based, HTS (AID 1508626;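 active = luciferase signal above three times the same-plate solvent-only control wells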;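 also: luciferase driven by Gal4-ERK5 fusion binding five Gal4 sites before minimal TATA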). Conditions: HeLa Gal4-ERK5 transactivation, 18 h, at 5 µM, stronger effect = higher value.
Chain of Mitogen-activated protein kinase 7 (Homo sapiens) (Q13164 whole entry, looked up, the tested form may be a part): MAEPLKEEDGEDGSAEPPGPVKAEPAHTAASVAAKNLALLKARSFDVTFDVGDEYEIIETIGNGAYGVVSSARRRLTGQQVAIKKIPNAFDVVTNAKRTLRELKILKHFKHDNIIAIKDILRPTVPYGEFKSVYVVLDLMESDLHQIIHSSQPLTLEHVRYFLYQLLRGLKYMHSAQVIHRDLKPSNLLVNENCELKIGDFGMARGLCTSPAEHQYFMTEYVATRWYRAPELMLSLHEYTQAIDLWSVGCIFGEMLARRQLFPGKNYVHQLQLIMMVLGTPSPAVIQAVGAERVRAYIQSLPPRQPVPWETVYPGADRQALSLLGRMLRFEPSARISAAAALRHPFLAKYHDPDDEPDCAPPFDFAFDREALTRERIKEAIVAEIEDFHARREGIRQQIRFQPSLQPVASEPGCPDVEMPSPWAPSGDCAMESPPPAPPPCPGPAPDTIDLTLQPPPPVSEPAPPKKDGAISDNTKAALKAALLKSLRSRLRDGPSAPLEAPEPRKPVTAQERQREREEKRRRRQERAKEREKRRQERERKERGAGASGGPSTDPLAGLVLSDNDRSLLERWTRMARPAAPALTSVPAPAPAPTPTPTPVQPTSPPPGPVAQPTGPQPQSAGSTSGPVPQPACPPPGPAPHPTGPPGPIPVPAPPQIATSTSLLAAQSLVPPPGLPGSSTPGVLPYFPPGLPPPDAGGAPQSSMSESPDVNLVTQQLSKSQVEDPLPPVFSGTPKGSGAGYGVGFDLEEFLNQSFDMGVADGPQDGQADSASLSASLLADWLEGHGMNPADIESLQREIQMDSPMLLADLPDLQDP
Experiment [6] can be described thus: circadian clock period modulators, cell-based, LOPAC library, luminescence reporter (AID 2774).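 Also: values are relative to mean of DMSO wells on each plate.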 Conditions: circadian reporter cells, at 7 µM, actives lie on both sides.
Experiment [7] relates to Hepatitis C virus NS3 helicase. In words: HCV NS3 helicase inhibitors, primary screen, biochemical, fluorescence polarization, LOPAC1280 library (AID 687035; in the data active = inhibition above about 37%). Conditions: Purified HCV NS3 helicase, Cy5-dT15 ssDNA binding fluorescence polarization; stronger effect = higher value; concentration not given here. On the technique in general: Fluorescence polarisation rises when a labelled molecule tumbles more slowly, as on binding a larger partner.

Experiment [8] can be described thus: Cy5 fluorescence quenching or enhancement artefacts, artefact control for HCV NS3 helicase inhibitor project, biochemical, LOPAC1280 (AID 687037). Conditions: Cy5-DNA-NS3h complex fluorescence interference counterscreen.
The mark [9] stands for this setting: stronger effect = lower value, cell number ratio, induced over uninduced.
Where [10] appears, read: measured here: relative caspase fold change +Dox/-Dox.
[11] abbreviates: measured here: total cells with miR-34 induction, stronger effect = lower value.
The mark [12] stands for this setting: measured here: total cells without miR-34 induction.

As for `N#C/C(=C\c1cc(Cl)cc(Cl)c1)c1cccnc1`, the survival in experiment [1] is 87.3 (inactive). Besides, the results for the fold change in experiment [2] (setting [9]) and in experiment [2] (setting [10]) were 1.04 (inactive) and 0.973, respectively. In addition, the cell count in experiment [2] (setting [11]) stood at 1950; in experiment [2] (setting [12]), 1890. Also, in experiment [3], the fold fluorescence is 4 [at 181.7 µM] (inactive).

Consider `N#CC(C#N)=C(N)/C(C#N)=C/c1ccc2[nH]ccc2c1`, for which the survival in experiment [1] was 107 (inactive). In addition, the fold change in experiment [2] (setting [9]) is 1.01 (inactive); in experiment [2] (setting [10]), 0.81. The cell count in experiment [2] (setting [11]) was 5080; in experiment [2] (setting [12]) it was 5030. For the same molecule, the fold fluorescence in experiment [3] was 3.69 [at 192.8 µM] (inactive).

Consider `CCCCC/C=C\C/C=C\C/C=C\C/C=C\CCCC(=O)O[C@@H](CO)COCCCCCCCCCCCCCCCC`, for which the survival in experiment [1] was 92.7 (inactive). Also, the values for the fold change in experiment [2] (setting [9]) and in experiment [2] (setting [10]) were 0.961 (inactive) and 1.06, respectively. The figures for the cell count in experiment [2] (setting [11]) and in experiment [2] (setting [12]) were 5620 and 5840, respectively. In addition, the fold fluorescence in experiment [3] is 5.56 (inactive).

For `CCCCCC(=O)/C=C/C=C\CCCCCCCC(=O)O`, in experiment [1], the survival is 99.8 (inactive). For the same molecule, the fold change in experiment [2] (setting [9]) was 0.995 (inactive); in experiment [2] (setting [10]) it was 1.29. Besides, the results for the cell count in experiment [2] (setting [11]) and in experiment [2] (setting [12]) were 5630 and 5650, respectively. In addition, the fold fluorescence in experiment [3] was 4.25 [at 1 µM] (inactive).

`O=C(O)c1cc(N(Cc2ccccc2O)Cc2cc(O)ccc2O)ccc1O`: in experiment [1], the survival was 94.2 (inactive). The fold change in experiment [2] (setting [9]) was 0.907 (inactive); in experiment [2] (setting [10]), 1.1. The cell count in experiment [2] (setting [11]) turned out to be 5160; in experiment [2] (setting [12]), 5680. The fold fluorescence in experiment [3] is 4.34 [at 131.1 µM] (inactive).

Regarding `CCCCC/C=C\C/C=C\C/C=C\C=C\[C@@H](O)CCCC(=O)O`, the survival in experiment [1] was 128 (inactive). The fold change in experiment [2] (setting [9]) was 0.957 (inactive); in experiment [2] (setting [10]) it was 1.24. Further, the results for the cell count in experiment [2] (setting [11]) and in experiment [2] (setting [12]) were 5700 and 5960, respectively. Moreover, the fold fluorescence in experiment [3] is 4.16 [at 1 µM] (inactive).

As for `CCOC(=O)C1OC1C(=O)NC(CC(C)C)C(=O)NCCC(C)C` (stereo not drawn), the fold change in experiment [2] (setting [9]) was 0.903 (inactive); in experiment [2] (setting [10]), 0.67. Also, the results for the cell count in experiment [2] (setting [11]) and in experiment [2] (setting [12]) were 8060 and 8930, respectively. Also, in experiment [3], the fold fluorescence is 5.77 [at 146 µM] (inactive). The z-score is -0.522 (inactive) in experiment [4] (MELAS cybrid survival, CellTiter-Glo 48 h, stronger effect = higher value) and -1.31 in experiment [4] (Rieske KO mouse fibroblast survival, CellTiter-Glo 72 h).

Turning to `CCCCC/C=C\C/C=C\CCCCCCCC(N)=O`, the survival in experiment [1] is 66.5 (inactive). Moreover, the fold change in experiment [2] (setting [9]) is 0.981 (inactive); in experiment [2] (setting [10]), 1.16. In addition, the values for the cell count in experiment [2] (setting [11]) and in experiment [2] (setting [12]) were 6200 and 6320, respectively. For the same molecule, the fold fluorescence in experiment [3] was 4.31 (inactive).

Turning to `COc1c(C=O)c(O)cc2c1C(=O)c1ccccc1C2=O`, in experiment [1], the survival was 93.2 (inactive). Besides, the fold change in experiment [2] (setting [9]) was 0.91 (inactive); in experiment [2] (setting [10]), 0.797. The cell count in experiment [2] (setting [11]) is 2810; in experiment [2] (setting [12]) it was 3080. For the same molecule, in experiment [3], the fold fluorescence was 5.22 [at 177.1 µM] (inactive).

`CCCCCCCCCCCCCCCC(=O)N[C@H](CN1CCOCC1)[C@H](O)c1ccccc1`: in experiment [1], the survival is 83.7 (inactive). The fold change is 1 (inactive) in experiment [2] (setting [9]) and 1.57 in experiment [2] (setting [10]). In addition, the cell count in experiment [2] (setting [11]) and in experiment [2] (setting [12]) was 5590 in each case. Moreover, the fold fluorescence in experiment [3] was 5.42 (inactive).

As to `CC(=O)N[C@@H](CSC/C=C(\C)CCC=C(C)C)C(=O)O`, in experiment [1], the survival is 97.5 (inactive). For the same molecule, the values for the fold change in experiment [2] (setting [9]) and in experiment [2] (setting [10]) were 0.983 (inactive) and 1.12, respectively. For the same molecule, the cell count was found to be 5900 in experiment [2] (setting [11]) and 6000 in experiment [2] (setting [12]). Moreover, in experiment [3], the fold fluorescence is 5.25 (inactive).

For `CCCCC[C@H](O)C/C=C1/C(=O)C=C[C@@H]1C/C=C\CCCC(=O)O`, the survival in experiment [1] is 95.5 (inactive). The fold change in experiment [2] (setting [9]) is 0.887 (inactive); in experiment [2] (setting [10]), 0.855. The values for the cell count in experiment [2] (setting [11]) and in experiment [2] (setting [12]) were 5300 and 5980, respectively. In addition, the fold fluorescence in experiment [3] was 4.79 (inactive).

On to `CC(C)c1cccc(O)c(=O)c1`, for which the values for the fold change in experiment [2] (setting [9]) and in experiment [2] (setting [10]) were 0.903 (inactive) and 1.02, respectively. Further, the cell count in experiment [2] (setting [11]) amounted to 1840; in experiment [2] (setting [12]), 2030. The fold fluorescence in experiment [3] is 10.2 [at 304.5 µM] (inactive). Besides, the luciferase signal in experiment [5] is 44 AU (inactive).

For the molecule `NCCNS(=O)(=O)c1cccc2cnccc12`, the period change in experiment [6] is 0.39 h (inactive). Besides, the survival in experiment [1] is 266 (active). Moreover, the fold change is 1.1 (inactive) in experiment [2] (setting [9]) and 1.06 in experiment [2] (setting [10]). The cell count in experiment [2] (setting [11]) was 3580; in experiment [2] (setting [12]), 3260. Moreover, the fold fluorescence in experiment [3] is 3.25 [at 154.2 µM] (inactive).

On to `CCCCC/C=C\C/C=C\CCCCCCCC(=O)O[C@@H](CO)COC(=O)CCCCCCCCCCCCCCCCC`, for which the fold change was 0.999 (inactive) in experiment [2] (setting [9]) and 1.31 in experiment [2] (setting [10]). Also, the cell count in experiment [2] (setting [11]) and in experiment [2] (setting [12]) was 6430 in each case. Moreover, the fold fluorescence in experiment [3] is 4.76 (inactive).

As for `CC/C=C\C/C=C\C/C=C\CCCCCCCCCCCC(=O)O`, the survival in experiment [1] is 81.8 (inactive). Moreover, the fold change was 0.989 (inactive) in experiment [2] (setting [9]) and 0.936 in experiment [2] (setting [10]). The cell count in experiment [2] (setting [11]) is 5970; in experiment [2] (setting [12]), 6030. In addition, in experiment [3], the fold fluorescence is 4.89 (inactive).

Regarding `N#Cc1c(-c2ccccc2)no[n+]1[O-]`, the period change in experiment [6] was -0.17 h (inactive). Besides, the fold change in experiment [2] (setting [9]) was 1.56 (inactive); in experiment [2] (setting [10]), 1. The cell count in experiment [2] (setting [11]) came to 1090; in experiment [2] (setting [12]), 700. Also, the fold fluorescence in experiment [3] is 6.16 [at 267.2 µM] (inactive).

As to `COC(=O)[C@@H](N)CSC/C=C(\C)CC/C=C(\C)CCC=C(C)C`, the survival in experiment [1] is 74.2 (inactive). Moreover, the fold change in experiment [2] (setting [9]) was 0.927 (inactive); in experiment [2] (setting [10]) it was 1.37. Also, the cell count in experiment [2] (setting [11]) amounted to 6060; in experiment [2] (setting [12]), 6540. In addition, the fold fluorescence in experiment [3] is 4.53 (inactive).

For orientation: inhibition means the relative decrease from the control value, in per cent. Regarding `CCCCC/C=C\CC(O)/C=C/c1cccc(CC(O)CCCCO)n1` (stereo not drawn), the period change in experiment [6] is 0.025 h (inactive). In addition, the survival in experiment [1] is 97.4 (inactive). Moreover, the inhibition in experiment [7] is -1% (inactive). In experiment [8], the fluorescence ratio (interference) is 0.9 (inactive). Also, the fold change was 0.988 (inactive) in experiment [2] (setting [9]) and 1.4 in experiment [2] (setting [10]). In addition, the cell count in experiment [2] (setting [11]) worked out at 5690; in experiment [2] (setting [12]) it was 5760. Further, the fold fluorescence in experiment [3] is 3.69 [at 1 µM] (inactive).
